# In all, about 5,500 compounds went through this assay and about 2,000 (36%) were called active. Not shown: some 18% with an inconclusive outcome. Cut-off read from the data, not from the text of the source: active = normalized growth mostly below about 0.91 (no sharp cut-off); inconclusive = no clear call, values can overlap the other calls; inactive = mostly above about 0.92. The list shows a part of the results.
# Experiment: chemical genetic growth profiling, strain panel (AID 1159580);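 note: tested at 20 µM; growth read once vehicle control cultures reached saturation at 30 °C; 1 = growth at the plate median or of vehicle wells; lower values mean less growth of the strain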
# Conditions: S. cerevisiae deletion strains, growth OD
smiles,measurement,setting,value
CC(=O)O[C@@H]1C[C@@]2(C)[C@H](c3ccoc3)C[C@H]3O[C@]32[C@]2(C)C(=O)C(O)=C3C(C)(C)C(=O)C=C[C@]3(C)C12 (stereo partly drawn),normalized growth,"locus YJL187C, strain SWE1 (second series), hits give low values",0.958 (inactive)
same,normalized growth,"locus YJL187C, strain SWE1, hits give low values",0.953 (inactive)
same,normalized growth,"locus YJR043C, strain POL32, hits give low values",0.97 (inactive)
same,normalized growth,"locus YJR066W, strain TOR1, hits give low values",0.888 (inactive)
same,normalized growth,"locus YKL009W, strain mrt4, hits give low values",0.94 (inactive)
same,normalized growth,"locus YKL068W, hits give low values",0.962 (inactive)
same,normalized growth,"locus YKL085W, strain MDH1 (second series), hits give low values",0.993 (inactive)
same,normalized growth,"locus YKL085W, strain MDH1, hits give low values",0.993 (inactive)
same,normalized growth,"locus YKL160W, strain elf1, hits give low values",0.969 (inactive)
same,normalized growth,"locus YKR001C, strain vps1, hits give low values",0.812 (active)
same,normalized growth,"locus YKR026C, strain gcn3, hits give low values",0.965 (inactive)
same,normalized growth,"locus YKR091W, strain srl3, hits give low values",0.971 (inactive)
same,normalized growth,"locus YLL001W, strain dnm1, hits give low values",0.979 (inactive)
same,normalized growth,"locus YLL026W, hits give low values",0.96 (inactive)
same,normalized growth,"locus YLL041C, strain sdh2, hits give low values",0.976 (inactive)
same,normalized growth,"locus YLR027C, strain aat2, hits give low values",0.942 (inactive)
same,normalized growth,"locus YLR039C, strain RIC1, hits give low values",0.513 (active)
same,normalized growth,"locus YLR058C, strain SHM2, hits give low values",0.936 (inactive)
same,normalized growth,"locus YLR102C, strain apc9, hits give low values",0.958 (inactive)
same,normalized growth,"locus YLR113W, strain HOG1, hits give low values",0.911 (inactive)
same,normalized growth,"locus YLR221C, strain rsa3, hits give low values",0.863 (active)
same,normalized growth,"locus YLR258W, strain gsy2, hits give low values",0.948 (inactive)
same,normalized growth,"locus YLR262C, strain YPT6 (second series), hits give low values",0.669 (active)
same,normalized growth,"locus YLR262C, strain YPT6, hits give low values",0.483 (active)
same,normalized growth,"locus YLR268W, strain sec22, hits give low values",0.832 (active)
same,normalized growth,"locus YLR320W, strain mms22, hits give low values",0.816 (active)
same,normalized growth,"locus YLR342W, strain FKS1, hits give low values",0.921 (inactive)
same,normalized growth,"locus YLR357W, strain rsc2, hits give low values",1.03 (inactive)
same,normalized growth,"locus YLR370C, strain arc18, hits give low values",0.927 (inactive)
same,normalized growth,"locus YLR371W, strain rom2, hits give low values",0.731 (active)
same,normalized growth,"locus YLR384C, strain iki3, hits give low values",0.956 (inactive)
same,normalized growth,"locus YLR418C, strain cdc73, hits give low values",0.35 (active)
same,normalized growth,"locus YML016C, strain PPZ1, hits give low values",0.946 (inactive)
same,normalized growth,"locus YML032C, strain rad52, hits give low values",0.853 (active)
same,normalized growth,"locus YML120C, strain ndi1, hits give low values",0.961 (inactive)
same,normalized growth,"locus YML124C, strain tub3, hits give low values",0.963 (inactive)
same,normalized growth,"locus YMR058W, strain fet3, hits give low values",0.937 (inactive)
same,normalized growth,"locus YMR078C, strain ctf18, hits give low values",0.925 (inactive)
same,normalized growth,"locus YMR125W, strain sto1, hits give low values",0.957 (inactive)
same,normalized growth,"locus YMR129W, hits give low values",0.977 (inactive)
same,normalized growth,"locus YMR205C, strain PFK2, hits give low values",0.886 (inactive)
same,normalized growth,"locus YMR223W, strain ubp8, hits give low values",0.922 (inactive)
same,normalized growth,"locus YMR231W, strain pep5, hits give low values",0.927 (active)
same,normalized growth,"locus YMR307W, strain GAS1, hits give low values",0.61 (inactive)
same,normalized growth,"locus YNL067W, strain RPL9B, hits give low values",0.985 (inactive)
same,normalized growth,"locus YNL071W, strain lat1, hits give low values",0.736 (active)
same,normalized growth,"locus YNL128W, strain TEP1, hits give low values",0.914 (inactive)
same,normalized growth,"locus YNL183C, strain NPR1, hits give low values",0.909 (inactive)
same,normalized growth,"locus YNL209W, strain ssb2, hits give low values",0.974 (inactive)
same,normalized growth,"locus YNL233W, strain BNI4, hits give low values",0.935 (inactive)
same,normalized growth,"locus YNL248C, strain rpa49, hits give low values",0.952 (inactive)
same,normalized growth,"locus YNL250W, strain rad50, hits give low values",1.02 (inactive)
same,normalized growth,"locus YNL271C, strain bni1, hits give low values",0.945 (inactive)
same,normalized growth,"locus YNL298W, strain CLA4, hits give low values",0.953 (inactive)
same,normalized growth,"locus YNL307C, strain MCK1, hits give low values",0.571 (active)
same,normalized growth,"locus YNL322C, strain KRE1 (second series), hits give low values",0.956 (inactive)
same,normalized growth,"locus YNR049C, strain mso1, hits give low values",0.959 (inactive)
same,normalized growth,"locus YNR052C, strain pop2, hits give low values",0.882 (active)
same,normalized growth,"locus YOL006C, strain TOP1, hits give low values",0.771 (inactive)
same,normalized growth,"locus YOL012C, strain htz1",0.819 (inactive)
same,normalized growth,"locus YOL147C, strain pex11, hits give low values",0.818 (active)
same,normalized growth,"locus YOR001W, strain rrp6, hits give low values",0.92 (inactive)
same,normalized growth,"locus YOR061W, strain CKA2, hits give low values",0.923 (inactive)
same,normalized growth,"locus YOR069W, strain VPS5, hits give low values",0.969 (inactive)
same,normalized growth,"locus YOR070C, strain gyp1, hits give low values",0.949 (inactive)
same,normalized growth,"locus YOR080W, strain dia2, hits give low values",0.965 (inactive)
same,normalized growth,"locus YOR083W, strain WHI5, hits give low values",0.976 (inactive)
same,normalized growth,"locus YOR106W, strain vam3, hits give low values",0.942 (inactive)
same,normalized growth,"locus YOR136W, strain idh2, hits give low values",0.941 (inactive)
same,normalized growth,"locus YOR144C, strain elg1, hits give low values",0.864 (active)
same,normalized growth,"locus YOR184W, strain ser1, hits give low values",0.744 (active)
same,normalized growth,"locus YOR231W, strain MKK1, hits give low values",0.918 (inactive)
same,normalized growth,"locus YOR265W, strain rbl2, hits give low values",0.963 (inactive)
same,normalized growth,"locus YOR270C, strain vph1, hits give low values",0.776 (active)
same,normalized growth,"locus YOR290C, strain snf2, hits give low values",0.929 (inactive)
same,normalized growth,"locus YOR316C, strain cot1, hits give low values",0.962 (inactive)
same,normalized growth,"locus YPL051W, strain arl3, hits give low values",0.895 (active)
same,normalized growth,"locus YPL055C, strain LGE1, hits give low values",0.803 (inactive)
same,normalized growth,"locus YPL078C, strain atp4, hits give low values",0.973 (inactive)
same,normalized growth,"locus YPL106C, strain sse1, hits give low values",0.974 (inactive)
same,normalized growth,"locus YPL240C, strain hsp82, hits give low values",0.956 (inactive)
same,normalized growth,"locus YPL241C, strain CIN2, hits give low values",0.966 (inactive)
same,normalized growth,"locus YPL256C, strain CLN2, hits give low values",0.91 (inactive)
same,normalized growth,"locus YPR119W, strain clb2, hits give low values",0.959 (inactive)
same,normalized growth,"locus YPR141C, strain kar3, hits give low values",0.957 (inactive)
same,normalized growth,"locus YPR163C, strain tif3, hits give low values",0.757 (active)
same,normalized growth,"locus YPR167C, strain met16, hits give low values",0.945 (inactive)
same,normalized growth,"strain wtn01, hits give low values",0.864 (active)
